Hits are enriched below; roughly 5.7% of the tested compounds scored in any of these assays.
JMJD2A Tudor: blocks the human JMJD2A Tudor domain | 390,000 compounds, 4.4% hits | Potency, µM (titrated, usually from 114 µM), hits mostly inhibitors | O75164 | AlphaScreen JMJD2A-Tudor / H3K4me3 peptide binding; also: nearly all actives have a fitted effect of over 50% in size
BAZ2B inh: blocks human BAZ2B; AlphaScreen BAZ2B-H3K14Ac peptide displacement; 360,000 compounds, 4.4% hits; Potency, µM (series often up to 114 µM), most hits filed as inhibitors; Q9UIF8; also: nearly all actives have a fitted effect of over 60% in size
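AlphaScreen luminescence quantifies BAZ2B engagement of H3K14Ac peptide; the protein and biotinylated peptide are both at 50 nM final, buffer PBS pH 7.4 with 0.01% Tween-20, all steps at room temperature.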
JMJD2E inh: blocks human JMJD2E demethylase activity | Potency, µM (titrated, usually from 57.1 µM), most hits filed as inhibitors | JMJD2E catalytic domain, FDH-coupled NADH fluorescence (FDH is formaldehyde dehydrogenase) | 230,000 compounds, 1.6% hits | AID 2147; active = well fitted inhibition curve with a large enough effect, not every such curve was filed as active; inconclusive = small, poorly fitted or top-dose-only effect, or another doubt; inactive = no such curve, though single readings can be large or run the other way; also: nearly all actives have a fitted effect of over 50% in size
HP1b binding inh: blocks HP1-beta chromodomain binding to methylated histone tails. P83916. AID 540317. AlphaScreen HP1-beta / biotin-H3K9me3 peptide binding. Potency, µM (highest dose often 114 µM), most hits filed as inhibitors. 390,000 compounds, 0.56% hits; also: nearly all actives have a fitted effect of over 70% in size
Target sequence (P83916 whole entry, looked up): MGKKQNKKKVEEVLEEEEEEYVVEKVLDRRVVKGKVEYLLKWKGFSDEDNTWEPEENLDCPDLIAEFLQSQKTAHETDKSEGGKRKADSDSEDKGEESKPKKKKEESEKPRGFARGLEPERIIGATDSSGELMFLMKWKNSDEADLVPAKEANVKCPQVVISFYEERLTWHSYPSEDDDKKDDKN
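Compound inhibition of the preformed complex between 50 nM HP1-beta and 50 nM biotinylated H3K9me3 peptide was read by AlphaScreen. Buffer was PBS pH 7.4 with 0.01% Tween-20. Incubations ran 30 min at room temperature, with 10 ug/mL donor/acceptor beads.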
PI5P4K alpha inh: PI5P4K alpha (human) kinase inhibition | PI5P4Kalpha enzyme, ADP-Glo luminescence, 60 min; hits give low values | max response, % | 330,000 compounds, 1.2% hits | AID 652105; active = max response of -50% or lower; inconclusive = between -30% and -50%; inactive = -30% or higher; also: value at the top dose of about 77 µM
Target sequence (P48426 whole entry, looked up): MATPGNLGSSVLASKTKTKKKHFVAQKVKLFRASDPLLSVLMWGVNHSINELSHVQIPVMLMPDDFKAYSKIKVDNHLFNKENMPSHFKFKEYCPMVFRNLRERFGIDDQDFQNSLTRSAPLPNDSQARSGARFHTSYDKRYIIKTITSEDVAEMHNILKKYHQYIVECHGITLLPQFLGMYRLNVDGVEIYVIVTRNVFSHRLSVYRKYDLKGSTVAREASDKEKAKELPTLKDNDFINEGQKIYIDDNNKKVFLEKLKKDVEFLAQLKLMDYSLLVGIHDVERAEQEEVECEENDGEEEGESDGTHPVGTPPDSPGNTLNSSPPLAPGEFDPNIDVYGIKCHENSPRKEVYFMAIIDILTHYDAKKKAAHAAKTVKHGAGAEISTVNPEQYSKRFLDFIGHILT
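qHTS, 1536-well: enzyme/substrate mix, compound by pin tool, 5 microM ATP final; RT 60 min; ADP-Glo reagents 1 (45 min) then 2 (30 min); luminescence.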
L3MBTL1 inh: L3MBTL1 (human) inhibition; Q9Y468; AID 485360; 230,000 compounds, 0.66% hits; Potency, µM (highest dose often 57.1 µM), actives largely listed as inhibitors; AlphaScreen L3MBTL1–H3K9me1 peptide binding; also: nearly all actives have a fitted effect of over 60% in size
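AlphaScreen proximity signal between nickel-chelate acceptor and streptavidin donor beads (final 10 ug/mL) reports binding of 50 nM L3MBTL1 to 75 nM biotin-H3 K9me1 peptide; complex incubated with compounds 30 min at room temperature; cefsulodin titration as control.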
Each line names hits and unclear results; the compound was inactive in the other large screens. Unless noted, calls follow the shape of the dose curve; as a rule, active = well fitted inhibition curve with a large enough effect; inconclusive = small, poorly fitted or top-dose-only effect; inactive = no such curve, though single readings can be large or run the other way.

CCCc1cc(CN2CCOCC2)c(O)c(CN2CCOCC2)c1O	JMJD2A Tudor 11µM, HP1b binding inh 25µM (no result: BAZ2B inh, JMJD2E inh, L3MBTL1 inh)
Cc1cc(/C=C2/C(=O)N(C)C(=S)N2C)c(C)n1C1CC1	JMJD2A Tudor inconclusive, BAZ2B inh inconclusive
O=C1c2ccc(-c3ccc(F)cc3OCc3ccccc3)cc2S(=O)(=O)c2cccc(C(=O)N3CCN(c4ncc(Br)cn4)CC3)c21	JMJD2A Tudor inconclusive (no result: BAZ2B inh, JMJD2E inh)
CCc1cc2c(nc1CC)CCN(CC/C(C)=N/OC[C@H]1O[C@H](c3ccccc3)C=C[C@@H]1Oc1ccc(OC)cc1)C2	BAZ2B inh inconclusive, JMJD2E inh 35µM (no result: JMJD2A Tudor, HP1b binding inh, PI5P4K alpha inh)
C(=N\N1CCN(c2ccccn2)CC1)/c1ccccn1	none
O=C(C1CC(=O)N(c2ccc3c(c2)OCCO3)C1)N1CCN(c2ccccc2O)CC1 (configuration not stated)	none (no result: JMJD2E inh, L3MBTL1 inh)
CC(C)NC(=O)c1onc(CSc2ccc(F)c(F)c2)c1C(=O)O	JMJD2A Tudor 79µM, BAZ2B inh inconclusive, JMJD2E inh inconclusive
COc1cc(O)c(C(CCN2CCCC2)c2ccc3c(c2)OCO3)c(OC)c1 (configuration not stated)	JMJD2A Tudor inconclusive, BAZ2B inh inconclusive (no result: L3MBTL1 inh)
COc1ccc(N2CCN(C(c3cccc(OC)c3OC)c3nnnn3C3CCCC3)CC2)cc1 (configuration not stated)	JMJD2A Tudor 45µM, BAZ2B inh 40µM, HP1b binding inh inconclusive, L3MBTL1 inh inconclusive
CC(C)c1ccc(Nc2ncnc3onc(-c4ccc(F)cc4)c23)cc1	none (no result: JMJD2E inh, PI5P4K alpha inh, L3MBTL1 inh)
O=C(O)c1cccc(NC(=O)c2cc3cc(Br)cc(Br)c3oc2=O)c1	none (no result: JMJD2E inh, PI5P4K alpha inh, L3MBTL1 inh)
O=[N+]([O-])c1ccc(NC(=S)NCCc2ccc(F)cc2)cc1	JMJD2A Tudor inconclusive, BAZ2B inh 79µM
CC(=O)c1cccc2c(O)c(C3=Nc4ccccc4C3=O)[nH]c12	JMJD2A Tudor 45µM, BAZ2B inh 25µM, JMJD2E inh inconclusive
Cc1ccc(-c2nn(-c3ccccc3)cc2/C=C2\SC(=S)N(CC(=O)O)C2=O)cc1	JMJD2A Tudor 40µM, BAZ2B inh 22µM
CCOc1ccc(NC(=O)CSc2ncc(-c3ccc(F)cc3)n2Cc2ccco2)cc1	BAZ2B inh 8.91µM (no result: L3MBTL1 inh)
O=C1CC(c2ccccc2)Cc2[nH]c(=O)c(C(=O)Nc3ccc(OC(F)(F)F)cc3)cc21 (configuration not stated)	none (no result: JMJD2E inh, PI5P4K alpha inh, L3MBTL1 inh)
COc1ccc(C(=O)CSc2nnc3ccccn23)cc1OC	none (no result: L3MBTL1 inh)
Oc1cccc(NC(=S)Nc2ccc(SC(F)F)cc2)c1	none
CCCCN(C)CCNC(=O)c1cc2c(=O)n(C)c3ccccc3c2n1C	none (no result: JMJD2E inh, PI5P4K alpha inh, L3MBTL1 inh)
CC1CN(C2CCN(C(=O)c3cccc(Cl)c3)CC2)CC(C)O1 (configuration not stated)	JMJD2A Tudor 8.9µM, HP1b binding inh inconclusive
COC(=O)[C@@]12C[C@@H](CC(=O)NCC34CC5CC(CC(C5)C3)C4)C(=O)N(Cc3cccc4ccccc34)C1=CCC(C)(C)C2	none (no result: JMJD2A Tudor, BAZ2B inh, JMJD2E inh, HP1b binding inh, L3MBTL1 inh)
O=C(Nc1nc(-c2cccs2)cs1)c1ccco1	none
O=C(N/N=C/c1cccc2cccnc12)c1ccccc1O	JMJD2A Tudor 7.9µM, BAZ2B inh 7.1µM, JMJD2E inh inconclusive, L3MBTL1 inh 6.3µM
COc1ccc(-c2cn3c(n2)sc2cc(C(=O)NCCC4=CCCCC4)ccc23)cc1	none (no result: JMJD2E inh, PI5P4K alpha inh, L3MBTL1 inh)
CCCCSc1nc2c(cc1C#N)CCC2	none (no result: PI5P4K alpha inh)
CC1CCN(CCCCOc2ccc(Br)cc2)CC1	JMJD2A Tudor 5µM, JMJD2E inh inconclusive
CCN(CC)C(=O)c1ccccc1NC(=O)CN1C(=O)c2ccccc2C1=O	none
Cc1ccc(NNC(=O)c2cc(C(C)(C)C)nn2Cc2ccccc2)cc1	JMJD2A Tudor 71µM, HP1b binding inh inconclusive
COc1ccc(C(=O)C[N+]2(C)CCOCC2)cc1	JMJD2A Tudor 22µM, BAZ2B inh inconclusive (no result: PI5P4K alpha inh, L3MBTL1 inh)
CC(C)Oc1ccc(C2C(C#N)=C(N)Oc3c2oc(CO)cc3=O)cc1 (configuration not stated)	JMJD2E inh inconclusive (no result: L3MBTL1 inh)
Cc1cc(C(=O)CNCc2ccco2)c(C)n1-c1ccc(F)cc1	JMJD2A Tudor 3.2µM, BAZ2B inh 56µM, HP1b binding inh inconclusive (no result: PI5P4K alpha inh)
CCCCn1c(SCC(=O)NCc2ccco2)nc2c(sc3ccccc32)c1=O	JMJD2E inh 7.1µM (no result: PI5P4K alpha inh, L3MBTL1 inh)
CCCCOC(=O)n1c(=S)oc2cc(Cl)ccc21	PI5P4K alpha inh -55

High-throughput results as filed in PubChem.
